In the supplement of paper PMC12645437, “Orthogonal IMiD-Degron Pairs Induce Selective Protein Degradation in Cells” (ACS Chemical Biology, 2025):
In all, about 8,300 sequences were measured (“log2 fold change of degron read counts, EGFP-low vs EGFP+ sorted cells (limma voom), compound-induced degradation”: median about -1.1, highest 2% from about 3.2 on). The list comes from a sample in which the highest values are over-represented; it also holds similar and randomly drawn sequences.

T1: CRBN, Q96SW2
T1 chain: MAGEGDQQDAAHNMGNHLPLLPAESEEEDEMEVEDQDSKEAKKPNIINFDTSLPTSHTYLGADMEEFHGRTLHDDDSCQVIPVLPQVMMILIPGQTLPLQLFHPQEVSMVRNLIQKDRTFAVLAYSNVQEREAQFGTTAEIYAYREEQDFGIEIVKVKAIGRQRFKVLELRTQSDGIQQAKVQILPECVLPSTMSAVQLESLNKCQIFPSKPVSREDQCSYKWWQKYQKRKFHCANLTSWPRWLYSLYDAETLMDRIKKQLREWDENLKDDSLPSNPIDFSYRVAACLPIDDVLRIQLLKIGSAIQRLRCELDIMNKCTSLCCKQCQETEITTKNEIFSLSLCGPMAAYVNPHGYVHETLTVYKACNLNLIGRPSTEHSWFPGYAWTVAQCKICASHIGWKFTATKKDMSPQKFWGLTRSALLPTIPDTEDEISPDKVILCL

B1: 46F_47H_49P_50V_52G_53A_54K_55F_67L_, Q9UKT9 (peptide)
chain: FHCPVCGAKFTQKGNLLRHIKL
B2: 46F_47F_49P_50V_52G_53A_54K_55F_67L_, Q9UKT9 (peptide)
chain: FFCPVCGAKFTQKGNLLRHIKL
B3: 46F_47M_49P_50V_52G_53A_54K_55F_67L_, Q9UKT9 (peptide)
chain: FMCPVCGAKFTQKGNLLRHIKL
B4: 46F_47N_49P_50V_52G_53A_54K_55F_67L_, Q9UKT9 (peptide)
chain: FNCPVCGAKFTQKGNLLRHIKL
B5: 46F_47K_49P_50V_52G_53A_54K_55F_67L_, Q9UKT9 (peptide)
chain: FKCPVCGAKFTQKGNLLRHIKL
B6: 46F_47V_49P_50V_52G_53A_54K_55F_67L_, Q9UKT9 (peptide)
chain: FVCPVCGAKFTQKGNLLRHIKL
B7: 46F_47G_49P_50V_52G_53A_54K_55F_67L_, Q9UKT9 (peptide)
chain: FGCPVCGAKFTQKGNLLRHIKL
B8: 46F_47A_49P_50V_52G_53A_54K_55F_67L_, Q9UKT9 (peptide)
chain: FACPVCGAKFTQKGNLLRHIKL
B9: 46F_47W_49P_50V_52G_53A_54K_55F_67L_, Q9UKT9 (peptide)
chain: FWCPVCGAKFTQKGNLLRHIKL
B10: 46F_47E_49P_50V_52G_53A_54K_55F_67L_, Q9UKT9 (peptide)
chain: FECPVCGAKFTQKGNLLRHIKL
B11: 46F_47D_49P_50V_52G_53A_54K_55F_67L_, Q9UKT9 (peptide)
chain: FDCPVCGAKFTQKGNLLRHIKL
B12: 46F_47Q_49P_50V_52G_53A_54K_55F_67L_, Q9UKT9 (peptide)
chain: FQCPVCGAKFTQKGNLLRHIKL
B13: 46F_47G_49P_50I_52G_53R_54K_55F_67L_, Q9UKT9 (peptide)
chain: FGCPICGRKFTQKGNLLRHIKL
B14: 46F_47R_49N_50Q_52G_53R_54V_55F_67L_, Q9UKT9 (peptide)
chain: FRCNQCGRVFTQKGNLLRHIKL
B15: 46F_47Q_49P_50I_52G_53R_54L_55F_67L_, Q9UKT9 (peptide)
chain: FQCPICGRLFTQKGNLLRHIKL
B16: 46F_47V_49E_50I_52G_53A_54F_55F_67L_, Q9UKT9 (peptide)
chain: FVCEICGAFFTQKGNLLRHIKL
B17: 46F_47I_49D_50V_52G_53A_54L_55F_67L_, Q9UKT9 (peptide)
chain: FICDVCGALFTQKGNLLRHIKL
B18: 46F_47C_49P_50Q_52G_53A_54T_55F_67L_, Q9UKT9 (peptide)
chain: FCCPQCGATFTQKGNLLRHIKL
B19: 46F_47L_49P_50I_52G_53R_54E_55F_67L_, Q9UKT9 (peptide)
chain: FLCPICGREFTQKGNLLRHIKL
B20: 46F_47N_49N_50I_52G_53A_54I_55F_67L_, Q9UKT9 (peptide)
chain: FNCNICGAIFTQKGNLLRHIKL
B21: 46F_47Q_49D_50Q_52G_53A_54W_55F_67L_, Q9UKT9 (peptide)
chain: FQCDQCGAWFTQKGNLLRHIKL
B22: 46F_47F_49N_50V_52G_53A_54A_55F_67L_, Q9UKT9 (peptide)
chain: FFCNVCGAAFTQKGNLLRHIKL
B23: 46F_47Y_49P_50I_52G_53A_54Y_55F_67L_, Q9UKT9 (peptide)
chain: FYCPICGAYFTQKGNLLRHIKL
B24: 46F_47V_49P_50I_52G_53A_54Y_55F_67L_, Q9UKT9 (peptide)
chain: FVCPICGAYFTQKGNLLRHIKL
B25: 46F_47T_49P_50I_52G_53A_54Y_55F_67L_, Q9UKT9 (peptide)
chain: FTCPICGAYFTQKGNLLRHIKL
B26: 46F_47C_49P_50I_52G_53A_54Y_55F_67L_, Q9UKT9 (peptide)
chain: FCCPICGAYFTQKGNLLRHIKL
B27: 46F_47Q_49P_50I_52G_53A_54Y_55F_67L_, Q9UKT9 (peptide)
chain: FQCPICGAYFTQKGNLLRHIKL
B28: 46F_47S_49P_50I_52G_53A_54Y_55F_67L_, Q9UKT9 (peptide)
chain: FSCPICGAYFTQKGNLLRHIKL
B29: 46F_47N_49P_50I_52G_53A_54Y_55F_67L_, Q9UKT9 (peptide)
chain: FNCPICGAYFTQKGNLLRHIKL
B30: 46F_47I_49P_50I_52G_53A_54Y_55F_67L_, Q9UKT9 (peptide)
chain: FICPICGAYFTQKGNLLRHIKL
B31: 46F_47W_49P_50I_52G_53A_54Y_55F_67L_, Q9UKT9 (peptide)
chain: FWCPICGAYFTQKGNLLRHIKL

Molecular target: T1, CRBN, Q96SW2
Assay: log2 fold change of degron read counts, EGFP-low vs EGFP+ sorted cells (limma voom), compound-induced degradation; higher = more compound-induced degradation of the degron-EGFP fusion; degrons are variants of IKZF1/3 zinc finger 2; compound dose not given here
Settings: Jurkat, 18 h
[1] = compound: compound 19 (5-tert-butyl-thalidomide)
[2] = compound: compound 22 (5-morpholino-thalidomide)
[3] = compound: compound 33 (diphenyl IMiD analogue)
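Further: pooled lentiviral library of zinc finger degron-EGFP fusions in mCherry-positive Jurkat cells, FACS-sorted after compound exposure, with degron abundance counted by next-generation sequencing.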

| Sequence | log2 fold change of degron read counts [1] | log2 fold change of degron read counts [2] | log2 fold change of degron read counts [3] | log2 fold change of degron read counts (compound: thalidomide) |
| --- | --- | --- | --- | --- |
| B1 | 2.35 | 1.96 | 0.171 | 0.556 |
| B2 | 2.79 | 2.64 | 0.946 | 0.56 |
| B3 | -0.124 | -0.0797 | 0.661 | 0.797 |
| B4 | 1.67 | 0.844 | -1.26 | 0.347 |
| B5 | -1.68 | -2.82 | -3.08 | -1.18 |
| B6 | -0.585 | 1.91 | -0.53 | 2.09 |
| B7 | 3.82 | 1.67 | -0.46 | 1.12 |
| B8 | 3.4 | 1.28 | -1.29 | 0.727 |
| B9 | 2.74 | 3.29 | 0.923 | 0.809 |
| B10 | -0.0658 | -1.21 | -0.306 | 2.62 |
| B11 | 1.65 | 0.129 | -0.726 | 1.92 |
| B12 | 0.186 | 2.88 | 0.361 | 3.96 |
| B13 | 3.06 | 0.59 | -1.32 | -0.606 |
| B14 | -2.28 | -2.49 | -2.54 | -1.61 |
| B15 | -1.51 | -0.0572 | 0.785 | 2.29 |
| B16 | -0.344 | -0.0422 | 1.09 | 1.08 |

| Sequence | log2 fold change of degron read counts [1] | log2 fold change of degron read counts [2] | log2 fold change of degron read counts [3] | log2 fold change of degron read counts (compound: thalidomide) |
| --- | --- | --- | --- | --- |
| B17 | -1.82 | -0.923 | 0.0161 | -0.806 |
| B18 | -1.19 | -0.971 | 1.49 | -0.551 |
| B19 | -2.12 | -2.2 | -0.686 | 0.04 |
| B20 | -1.14 | -1.24 | -0.567 | -1.09 |
| B21 | -2.29 | -2.57 | -1.93 | -1.39 |
| B22 | 1.2 | 1.43 | 0.704 | -0.812 |
| B23 | 3.26 | 3.12 | 2.39 | 1.01 |
| B24 | 0.319 | 1.86 | 1.7 | 2.59 |
| B25 | 1 | 2.25 | 2.83 | 3.31 |
| B26 | 1.38 | 1.19 | 1.52 | 1.42 |
| B27 | -1.06 | 0.884 | 1.61 | 3.36 |
| B28 | 2.23 | 1.26 | 2.17 | 1.38 |
| B29 | 2.2 | 1.13 | 0.721 | 0.825 |
| B30 | -0.481 | 2.03 | 1.75 | 1.86 |
| B31 | 2.72 | 2.69 | 2.4 | 0.973 |
